In all, about 140,000 sequences were measured (“enrichment ratio after two sorts for PhoP signalling”: median about 0, highest 2% from about 11 on). Only a selection was taken, and the highest values are over-represented in it overall.

To fix the notation:
B1: PhoQ; a variant is named by its letters at X, in order, P23837 (parent)
chain: MKKLLRLFFPLSLRVRFLLATAAVVLVLSLAYGMVALIGYSVSFDKTTFRLLRGESNLFYTLAKWENNKLHVELPENIDKQSPTMTLIYDENGQLLWAQRDVPWLMKMIQPDWLKSNGFHEIEADVNDTSLLLSGDHSIQQQLQEVREDDDDAEMTHSVAVNVYPATSRMPKLTIVVVDTIPVELKSSYMVWSWFIYVLSANLLLVIPLLWVAAWWSLRPIEALAKEVRELEEHNRELLNPATTRELTSLVRNLNRLLKSERERYDKYRTTLTDLTHSLKTPLXXLQXXLRSLRSEKMSVSDAEPVMLEQISRISQQIGYYLHRASMRGGTLLSRELHPVAPLLDNLTSALNKVYQRKGVNISLDISPEISFVGEQNDFVEVMGNVLDNACKYCLEFVEISARQTDEHLYIVVEDDGPGIPLSKREVIFDRGQRVDTLRPGQGVGLAVAREITEQYEGKIVAGESMLGGARMEVIFGRQHSAPKDE

Variants of B1 are the subject of the assay. Nature of the assay: enrichment ratio after two sorts for PhoP signalling (ratio (wild type AVST 3.29)); higher = more functional. The conditions noted are these: with PhoP (E. coli).
With DNYP, the enrichment ratio was no more than 0.25.

For the variant EFNV, the enrichment ratio was no more than 0.25.

On to FGIV, for which the enrichment ratio stood at 2.4.

In the case of ALMP, the enrichment ratio is no more than 0.25.

Take MHTV: the enrichment ratio was no more than 0.25.

Turning to FMAD, the enrichment ratio is no more than 0.25.

In the case of GMNN, the enrichment ratio is no more than 0.25.

Consider WNWL, for which the enrichment ratio is no more than 0.25.

Consider STSI, for which the enrichment ratio came to 8.26.

As for TVTG, the enrichment ratio was found to be 15.3.

On to SGSK, for which the enrichment ratio is no more than 0.25.

Turning to SGDH, the enrichment ratio is no more than 0.25.

Regarding SSSK, the enrichment ratio was no more than 0.25.

Regarding SSSR, the enrichment ratio was no more than 0.25.

Turning to SQSI, the enrichment ratio was 16.7.

SGSI: the enrichment ratio worked out at 15.9.

With SPTG, the enrichment ratio was no more than 0.25.

SSSI: the enrichment ratio was determined as 15.2.

As to SRSI, the enrichment ratio is no more than 0.25.

For the variant KSTG, the enrichment ratio was no more than 0.25.

For MQVF, the enrichment ratio amounted to 1.6.

As for KTET, the enrichment ratio is no more than 0.25.

For the variant FTCL, the enrichment ratio was 9.73.

Take RLFE: the enrichment ratio was no more than 0.25.

Consider YKMG, for which the enrichment ratio was no more than 0.25.

On to LISD, for which the enrichment ratio is no more than 0.25.

Consider LLSI, for which the enrichment ratio was no more than 0.25.

For DDSI, the enrichment ratio is no more than 0.25.

As for TLSI, the enrichment ratio is 18.6.

For NVSI, the enrichment ratio was no more than 0.25.

Regarding TSSI, the enrichment ratio is 19.5.

For TVSI, the enrichment ratio was found to be 17.4.

Turning to SESI, the enrichment ratio is 12.7.

Take FSSI: the enrichment ratio was 0.692.

Regarding KSSI, the enrichment ratio is no more than 0.25.

As to VLSI, the enrichment ratio was no more than 0.25.

In the case of SESR, the enrichment ratio was found to be 4.3.

Take SPSI: the enrichment ratio was no more than 0.25.

In the case of DSES, the enrichment ratio is no more than 0.25.

As to NHHT, the enrichment ratio was no more than 0.25.

As for VGTA, the enrichment ratio was no more than 0.25.

On to EQHP, for which the enrichment ratio is no more than 0.25.

LVPM: the enrichment ratio was no more than 0.25.

QFFS: the enrichment ratio was no more than 0.25.

Regarding TTNV, the enrichment ratio is 7.65.

Turning to PFAG, the enrichment ratio was no more than 0.25.

Regarding DGGW, the enrichment ratio was no more than 0.25.

On to KLSI, for which the enrichment ratio was no more than 0.25.

On to SNSK, for which the enrichment ratio was no more than 0.25.

For the variant KYSI, the enrichment ratio was no more than 0.25.

As for SNSR, the enrichment ratio is no more than 0.25.

For WLSI, the enrichment ratio is no more than 0.25.

With SISI, the enrichment ratio amounted to 19.1.

Turning to SNSI, the enrichment ratio came out at 12.4.

On to SLSI, for which the enrichment ratio amounted to 12.7.

With RISI, the enrichment ratio is no more than 0.25.

For the variant MVAF, the enrichment ratio was 8.08.

As to VNTQ, the enrichment ratio was no more than 0.25.

As to FEKW, the enrichment ratio was no more than 0.25.

For RVKS, the enrichment ratio was no more than 0.25.

For YPRG, the enrichment ratio is no more than 0.25.

Regarding SCSR, the enrichment ratio turned out to be 6.9.

For the variant SCPA, the enrichment ratio is no more than 0.25.

SCGD: the enrichment ratio is no more than 0.25.

Turning to SCSK, the enrichment ratio worked out at 14.3.

For the variant SCPM, the enrichment ratio was determined as 7.6.

As for SCPI, the enrichment ratio was found to be 15.2.

As to PQKP, the enrichment ratio is no more than 0.25.

With RTKL, the enrichment ratio was no more than 0.25.

Regarding YQFF, the enrichment ratio was no more than 0.25.

Consider PSPG, for which the enrichment ratio was no more than 0.25.

As for GCSG, the enrichment ratio was determined as 6.35.

As to QCSG, the enrichment ratio came out at 32.

Take QCSN: the enrichment ratio stood at 17.6.

With GCSN, the enrichment ratio is 3.22.

Consider QCSK, for which the enrichment ratio was no more than 0.25.

In the case of QCWG, the enrichment ratio was found to be 1.24.

On to YSWT, for which the enrichment ratio is no more than 0.25.

Take VTWY: the enrichment ratio was no more than 0.25.

On to LKQC, for which the enrichment ratio is no more than 0.25.

MYLH: the enrichment ratio was no more than 0.25.

For the variant YKYI, the enrichment ratio was no more than 0.25.

In the case of ADCS, the enrichment ratio was no more than 0.25.

Consider TDCQ, for which the enrichment ratio is 20.3.

Take TDCA: the enrichment ratio worked out at 14.6.

Consider FDCQ, for which the enrichment ratio is no more than 0.25.

In the case of TDCI, the enrichment ratio was no more than 0.25.

On to FDCA, for which the enrichment ratio is no more than 0.25.

Regarding LTCQ, the enrichment ratio is no more than 0.25.

On to KDCA, for which the enrichment ratio is no more than 0.25.

For TDCS, the enrichment ratio came to 11.3.

Regarding ERGV, the enrichment ratio was no more than 0.25.

As to TKWP, the enrichment ratio is no more than 0.25.

With PTMY, the enrichment ratio is no more than 0.25.

As to KYMY, the enrichment ratio was no more than 0.25.

Take ADMY: the enrichment ratio is 0.253.

As to RGMY, the enrichment ratio is no more than 0.25.

Regarding TKMY, the enrichment ratio was determined as 24.

For the variant AGMY, the enrichment ratio worked out at 20.

With STMY, the enrichment ratio is 12.6.

Take AIMY: the enrichment ratio was found to be 6.62.

Turning to TGMY, the enrichment ratio is 12.7.

For NGMY, the enrichment ratio is no more than 0.25.

In the case of HKMY, the enrichment ratio was no more than 0.25.

In the case of SWMY, the enrichment ratio is no more than 0.25.

For ICMS, the enrichment ratio was found to be 2.8.

QRAT: the enrichment ratio was no more than 0.25.

For the variant FCCR, the enrichment ratio was no more than 0.25.

For the variant DASH, the enrichment ratio is no more than 0.25.

For RNKS, the enrichment ratio was no more than 0.25.

With AEME, the enrichment ratio came to 29.5.

For the variant KSMY, the enrichment ratio is no more than 0.25.

AEMY: the enrichment ratio was 20.4.

TSMY: the enrichment ratio is 12.3.

On to NEMY, for which the enrichment ratio is no more than 0.25.

As to ATMY, the enrichment ratio was found to be 7.37.

For TGME, the enrichment ratio was no more than 0.25.

Take YTMY: the enrichment ratio was no more than 0.25.

With CTMY, the enrichment ratio was determined as 42.4.

For NSMY, the enrichment ratio was no more than 0.25.

Regarding AEYE, the enrichment ratio is no more than 0.25.

For WIMY, the enrichment ratio is no more than 0.25.

With NYYK, the enrichment ratio is no more than 0.25.

As to IYHP, the enrichment ratio was no more than 0.25.

As for HPGR, the enrichment ratio was no more than 0.25.

Take EGAD: the enrichment ratio is no more than 0.25.

As to VQVR, the enrichment ratio was no more than 0.25.

For the variant KMTK, the enrichment ratio is no more than 0.25.

With RCAP, the enrichment ratio is no more than 0.25.

Take FMFM: the enrichment ratio was no more than 0.25.

Consider TEMC, for which the enrichment ratio came to 18.9.

For EEMC, the enrichment ratio is no more than 0.25.

Consider VEMC, for which the enrichment ratio amounted to 15.7.

Regarding TCMC, the enrichment ratio worked out at 24.2.

Regarding VPMC, the enrichment ratio is no more than 0.25.

ITMC: the enrichment ratio was no more than 0.25.

With MEMC, the enrichment ratio is 4.97.

Regarding SRMC, the enrichment ratio was no more than 0.25.

Regarding VYMC, the enrichment ratio turned out to be 0.507.

For VCMC, the enrichment ratio came out at 1.73.

Take IEMC: the enrichment ratio is 12.9.

Turning to TYMC, the enrichment ratio is no more than 0.25.

With DVLN, the enrichment ratio is no more than 0.25.

With IGSC, the enrichment ratio was no more than 0.25.

SHAH: the enrichment ratio was determined as 5.87.

For the variant VCLL, the enrichment ratio worked out at 6.51.

FKPV: the enrichment ratio was no more than 0.25.

In the case of SYMC, the enrichment ratio is no more than 0.25.

With SLMC, the enrichment ratio is 3.3.

Consider QEMC, for which the enrichment ratio is no more than 0.25.

Turning to SPMC, the enrichment ratio is no more than 0.25.

As to SIMC, the enrichment ratio was found to be 19.4.

Take YAMC: the enrichment ratio is no more than 0.25.

With KYMC, the enrichment ratio was no more than 0.25.

For the variant KAMC, the enrichment ratio was no more than 0.25.

SEMC: the enrichment ratio was 18.

In the case of NEMC, the enrichment ratio is no more than 0.25.

As to SCMC, the enrichment ratio is 12.6.

As to TAMC, the enrichment ratio was found to be 14.6.

Consider KIGP, for which the enrichment ratio was no more than 0.25.

As to VITT, the enrichment ratio is no more than 0.25.

Consider TPNM, for which the enrichment ratio is no more than 0.25.

Regarding YGCE, the enrichment ratio was no more than 0.25.

Take NYTT: the enrichment ratio is no more than 0.25.

As for FHLQ, the enrichment ratio was no more than 0.25.

With ESME, the enrichment ratio was no more than 0.25.

As to VRRK, the enrichment ratio is no more than 0.25.

Regarding PKDY, the enrichment ratio was no more than 0.25.

For VMIQ, the enrichment ratio is no more than 0.25.

For YFFH, the enrichment ratio is no more than 0.25.

For WWTW, the enrichment ratio was no more than 0.25.

Regarding GPQA, the enrichment ratio was no more than 0.25.

As to STMC, the enrichment ratio stood at 8.81.

Regarding IIMC, the enrichment ratio was no more than 0.25.

Take SAMC: the enrichment ratio amounted to 18.1.

As to EEMP, the enrichment ratio is no more than 0.25.

With QQNV, the enrichment ratio is no more than 0.25.

With YMKP, the enrichment ratio is no more than 0.25.

As to NNQM, the enrichment ratio stood at 30.

For the variant KMQM, the enrichment ratio is no more than 0.25.

Consider TMQM, for which the enrichment ratio turned out to be 12.8.

As to MNQM, the enrichment ratio was no more than 0.25.

For TNQM, the enrichment ratio worked out at 14.3.

Consider NNCK, for which the enrichment ratio is no more than 0.25.

Regarding TWQM, the enrichment ratio was no more than 0.25.

For HAQM, the enrichment ratio was no more than 0.25.

With LNQM, the enrichment ratio is no more than 0.25.

For VGDP, the enrichment ratio was no more than 0.25.

As for RAMR, the enrichment ratio is no more than 0.25.

Regarding YTYM, the enrichment ratio is no more than 0.25.

On to WMWP, for which the enrichment ratio was no more than 0.25.

Consider KDVC, for which the enrichment ratio is no more than 0.25.

On to TDVC, for which the enrichment ratio was 24.1.

For the variant KSIC, the enrichment ratio was no more than 0.25.

In the case of YTIC, the enrichment ratio was no more than 0.25.

SYVC: the enrichment ratio was 0.486.

Take TDVG: the enrichment ratio came to 4.14.

For the variant LTIC, the enrichment ratio was no more than 0.25.

On to TDIC, for which the enrichment ratio amounted to 14.4.

As to SCIC, the enrichment ratio was 7.92.

Regarding SDVC, the enrichment ratio was 11.5.

STIC: the enrichment ratio turned out to be 13.

SDVG: the enrichment ratio was determined as 1.53.

These data come from a collection of fitness landscapes (doi:10.1126/science.1257360).
